The record followed here is PubChem BioAssay (NCATS).

Several values for one entry are separate records, joined by “and”; a condition that tells them apart may be missing. Identical values can stand only once. Results filed as inconclusive are left out. Activity calls are given as the source filed them. Unless noted, the call rests on the fitted dose curve; in most records, active means well fitted curve in the direction sought with a large enough effect; inconclusive means small, poorly fitted or top-dose-only effect, or another doubt; inactive means no such curve, though single readings can be large; an effect the other way counts as inactive or inconclusive.

The nature of assay [1]: Primary qHTS for inhibitors of nuclear receptor binding SET domain protein 2 (NSD2) in an isogenic RCH-ACV NSD2 p.E1099K mutant (9B) (AID 1645876). Further: nearly all actives have a fitted effect of over 70% in size. Further: potency means the concentration at half of the fitted maximal effect.
A short description of assay [2]: Primary qHTS for inhibitors of nuclear receptor binding SET domain protein 2 (NSD2) in an RCH-ACV wild type WT cells (2C) (AID 1645877). Further: nearly all actives have a fitted effect of over 70% in size. Further: potency means the concentration at half of the fitted maximal effect.
Assay [3] deals with Catechol O-methyltransferase (Homo sapiens) (UniProt P21964). In words: Confirmatory Screen for Target Class Profiling of Small Molecule Inhibitors of Methyltransferases (AID 1745852; calls by dose curve; further: potency means the concentration at half of the fitted maximal effect; on activity change, negative = inhibition: on the % scale 0 is the no-effect control and ±100 the full control effect). Conditions: MTase-Glo luminescence, SAH detection, recombinant enzyme; measured here: COMT max response; stronger effect = lower value.
Catechol O-methyltransferase (Homo sapiens), sequence (P21964 whole entry, looked up): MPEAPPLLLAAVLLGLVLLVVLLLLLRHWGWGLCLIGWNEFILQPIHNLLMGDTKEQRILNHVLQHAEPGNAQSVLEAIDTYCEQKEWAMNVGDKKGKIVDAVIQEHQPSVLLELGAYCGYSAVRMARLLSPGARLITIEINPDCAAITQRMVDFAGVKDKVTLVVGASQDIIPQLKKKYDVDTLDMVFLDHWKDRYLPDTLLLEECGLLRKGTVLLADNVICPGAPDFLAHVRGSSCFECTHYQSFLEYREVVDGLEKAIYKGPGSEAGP
Assay [4] deals with Guanidinoacetate N-methyltransferase (Homo sapiens) (UniProt Q14353). The assay is described as above. Conditions: MTase-Glo luminescence, SAH detection, recombinant enzyme; activity change, negative = inhibition: at 57.3 µM (top of the series).
In assay [5] the target is Rap guanine nucleotide exchange factor 3 (Homo sapiens) (UniProt O95398). In words: Confirmatory qHTS for antagonist of cAMP-regulated guanine nucleotide exchange factor 3 (EPAC1) (AID 1645880).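 Further: plate controls were DMSO only for no effect and full effect of the ATA control for full effect; nearly all actives have a fitted effect of over 55% in size.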 The method in brief:
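Released BODIPY-GDP fluoresces less than Rap1-bound BODIPY-GDP; the signal is followed at 480/540 nm at 5-min intervals over 30 min, after 5 min at room temperature. Reactions contain 100 nM EPAC1, 250 nM RAP1B-BODIPY-GDP and 50 uM GDP; results are normalized to ATA and DMSO.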
(In general: Quantitative high-throughput screening tests each substance at several concentrations.)

For assay [6] the target is unchanged. In words: Confirmatory qHTS for agonist of cAMP-regulated guanine nucleotide exchange factor 3 (EPAC1) (AID 1645881). Further: nearly all actives have a fitted effect of over 75% in size. Further: potency means the concentration at half of the fitted maximal effect.
For assay [7], the target named is Rap guanine nucleotide exchange factor 4 (Homo sapiens) (UniProt Q8WZA2). Briefly: Confirmatory qHTS for agonist of cAMP-regulated guanine nucleotide exchange factor 4 (EPAC2) (AID 1645884).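 Further: nucleotide exchange releases bodipy-GDP from Rap1 and this lowers its fluorescence; nearly all actives have a fitted effect of over 65% in size.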 Further: potency means the concentration at half of the fitted maximal effect.
Rap guanine nucleotide exchange factor 4 (Homo sapiens), sequence (Q8WZA2 whole entry, looked up): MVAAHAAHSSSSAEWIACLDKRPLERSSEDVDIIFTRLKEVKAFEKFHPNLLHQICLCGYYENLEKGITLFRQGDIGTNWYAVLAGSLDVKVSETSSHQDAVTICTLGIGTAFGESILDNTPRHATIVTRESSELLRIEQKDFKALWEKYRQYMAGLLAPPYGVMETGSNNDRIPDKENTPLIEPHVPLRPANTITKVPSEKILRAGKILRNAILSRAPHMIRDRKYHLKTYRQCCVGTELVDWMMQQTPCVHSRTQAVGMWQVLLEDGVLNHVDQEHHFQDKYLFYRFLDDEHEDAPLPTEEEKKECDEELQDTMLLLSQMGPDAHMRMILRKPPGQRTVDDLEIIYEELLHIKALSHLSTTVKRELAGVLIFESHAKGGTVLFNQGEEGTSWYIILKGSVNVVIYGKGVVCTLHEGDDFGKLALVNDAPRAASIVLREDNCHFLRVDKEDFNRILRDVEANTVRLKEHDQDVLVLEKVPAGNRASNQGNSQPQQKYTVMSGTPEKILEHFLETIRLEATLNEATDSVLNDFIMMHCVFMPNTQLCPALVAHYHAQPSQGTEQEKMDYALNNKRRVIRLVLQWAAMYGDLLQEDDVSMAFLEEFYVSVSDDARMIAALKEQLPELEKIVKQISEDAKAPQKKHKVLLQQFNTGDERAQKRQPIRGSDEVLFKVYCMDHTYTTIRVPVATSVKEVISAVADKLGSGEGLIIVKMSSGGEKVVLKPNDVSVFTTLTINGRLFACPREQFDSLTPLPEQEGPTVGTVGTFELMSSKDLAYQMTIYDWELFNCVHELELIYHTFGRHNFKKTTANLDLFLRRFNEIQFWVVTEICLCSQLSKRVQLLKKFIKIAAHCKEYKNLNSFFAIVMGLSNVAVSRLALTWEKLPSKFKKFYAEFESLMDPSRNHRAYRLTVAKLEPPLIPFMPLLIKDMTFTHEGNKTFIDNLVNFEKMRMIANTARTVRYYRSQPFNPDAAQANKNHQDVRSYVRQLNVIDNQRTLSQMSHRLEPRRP
Assay [8] shares this target. In words: Confirmatory qHTS for antagonist of cAMP-regulated guanine nucleotide exchange factor 4 (EPAC2) (AID 1645885). Further: nearly all actives have a fitted effect of over 25% in size. Further: potency means the concentration at half of the fitted maximal effect. On activity change, negative = inhibition: on the % scale 0 is the no-effect control and ±100 the full control effect.
Assay [9] has as its target Rap guanine nucleotide exchange factor 3 (Homo sapiens) (UniProt O95398). In words: Counterscreen qHTS for antagonist of cAMP-regulated guanine nucleotide exchange factor 3 (EPAC1) (AID 1645888). Further: % of control where 0% means no effect. From the text:
Assay Provider (PI): Xiaodong Cheng Ph.D. The University of Texas Medical Branch, […], TX MLPCN Grant: NS066510 In multi-cellular eukaryotic organisms, the effects of cAMP are transduced by two ubiquitously-expressed intracellular cAMP receptors, the classic protein kinase A/cAMP-dependent protein kinase (PKA/cAPK) and the more recently discovered exchange protein directly activated by cAMP/cAMP-regulated guanine nucleotide exchange factor (EPAC/cAMP-GEF). Both PKA and EPAC are ubiquitously expressed in all tissues, and an increase in intracellular cAMP levels will lead to the activation of both PKA and EPAC. […] This qHTS will be used to screen the Molecular Libraries Small Molecule Repository (MLSMR) as a concentration-titration series using the NCGC unique quantitative screening (qHTS) platform to find activators for EPAC1. […] Activators are identified by monitoring the change in fluorescence signal as the exchanged free BODIPY-GDP has a reduced fluorescence compared to Rap1-bound BODIPY-GDP. […]
EPAC1 Counterscreen PROTOCOL TABLE SEQUENCE No. (e.g., 1, 2, 3, etc.); […] […] Fluorescence. (Read 1), Ex/Em = 480 nm / 540 nm. […] Fluorescence. (Read 2), Ex/Em = 480 nm/ 540 nm. […] Fluorescence. (Read 3), Ex/Em = 480 nm / 540 nm. […] Fluorescence. (Read 4), Ex/Em = 480 nm / 540 nm. […]
Background: The purpose of a counterscreen is to sort out artefacts and off-target activity.

Rap guanine nucleotide exchange factor 3 (Homo sapiens), sequence (O95398 whole entry, looked up): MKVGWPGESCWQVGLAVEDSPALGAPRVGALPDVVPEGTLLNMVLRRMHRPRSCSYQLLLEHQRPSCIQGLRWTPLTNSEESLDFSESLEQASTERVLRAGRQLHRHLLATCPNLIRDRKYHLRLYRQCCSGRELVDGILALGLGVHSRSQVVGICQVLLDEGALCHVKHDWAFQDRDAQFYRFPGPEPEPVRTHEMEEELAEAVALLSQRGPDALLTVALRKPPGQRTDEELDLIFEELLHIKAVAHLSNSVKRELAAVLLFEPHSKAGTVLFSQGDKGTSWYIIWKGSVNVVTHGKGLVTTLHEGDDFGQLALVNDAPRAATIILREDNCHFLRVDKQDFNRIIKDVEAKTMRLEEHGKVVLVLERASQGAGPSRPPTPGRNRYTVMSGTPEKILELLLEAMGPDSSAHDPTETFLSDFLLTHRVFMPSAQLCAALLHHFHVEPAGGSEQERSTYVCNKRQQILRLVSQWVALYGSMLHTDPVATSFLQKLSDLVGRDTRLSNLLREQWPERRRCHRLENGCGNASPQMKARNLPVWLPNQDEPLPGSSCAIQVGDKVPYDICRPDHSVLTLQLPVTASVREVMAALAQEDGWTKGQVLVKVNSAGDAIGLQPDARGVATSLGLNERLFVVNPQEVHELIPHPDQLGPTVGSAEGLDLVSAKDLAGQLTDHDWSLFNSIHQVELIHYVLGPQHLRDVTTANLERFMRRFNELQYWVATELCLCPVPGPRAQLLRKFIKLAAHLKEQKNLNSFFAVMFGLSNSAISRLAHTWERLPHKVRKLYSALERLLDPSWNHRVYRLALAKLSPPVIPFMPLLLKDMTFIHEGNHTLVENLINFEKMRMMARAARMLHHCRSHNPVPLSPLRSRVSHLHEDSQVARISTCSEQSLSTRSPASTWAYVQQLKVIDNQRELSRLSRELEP

On to `COC(=O)C1=C(C)NC(C)=C(C(=O)OC)C1c1cccc(NC(=O)NCCCN2CCC(c3cccc(OC)c3)CC2)c1`, for which the Potency in assay [1] and in assay [2] was 4.59 µM (active) throughout. The activity in [3] was -1.21% and -6.68%. The activity change, negative = inhibition in [4] was 0% and 10.5%.
For `c1ccc2sc(SN3CCOCC3)nc2c1`, the Potency entry in assay [1] and in assay [2] was “inactive” throughout.
As for `CCOC(=O)N1CCN(/[N+]([O-])=N/Oc2ccc([N+](=O)[O-])cc2[N+](=O)[O-])CC1`, the Potency in assay [1] was 7.42 µM (active); in assay [2] it was 5.9 µM (active). Besides, the activity in [3] was -99.7%. In assay [4], the activity change, negative = inhibition is -4.08%.
On to `C=CCc1cccc(/C=N/NC(=O)CN2CCN(Cc3ccccc3)CC2)c1O`, for which the Potency in assay [1] and in [2] was 7.42 µM (active) throughout.
With `CN[C@H](CC(C)C)C(=O)N[C@H]1C(=O)N[C@@H](CC(N)=O)C(=O)N[C@H]2C(=O)N[C@H]3C(=O)N[C@H](C(=O)N[C@H](C(=O)O)c4cc(O)cc(O)c4-c4cc3ccc4O)[C@H](O)c3ccc(c(Cl)c3)Oc3cc2cc(c3O[C@@H]2O[C@H](CO)[C@@H](O)[C@H](O)[C@H]2O[C@H]2C[C@](C)(N)[C@H](O)[C@H](C)O2)Oc2ccc(cc2Cl)[C@H]1O`, the Potency result in assay [1] and in [2] was “inactive” each time.
`CC1(C)S[C@@H]2[C@H](NC(=O)[C@H](N)c3ccccc3)C(=O)N2[C@H]1C(=O)O`: the Potency entry in [1] and in assay [2] was “inactive” each time.
As for `COc1cc(/C=C/C(=O)CC(=O)/C=C/c2ccc(O)c(OC)c2)ccc1O`, the Potency was 11.8 µM (active) in [1] and 8.33 µM (active) in assay [2]. In addition, in assay [3], the activity was -53.7%. Besides, in assay [4], the activity change, negative = inhibition is -2.93%.
Take `O=C(O)c1ccccc1Nc1cccc(C(F)(F)F)c1`: the Potency entry in [2], in [5], in [6] and in [7] was “inactive” each time.
As to `Oc1c(Br)cc(Br)c2cccnc12`, the Potency in assay [1] was 3.76 µM (active); in [2] it was 3.35 µM (active).
`C/C(=N\O)c1ccc(OCC(=O)N2CCCCC2)cc1`: the Potency result in assay [1] and in [2] was “inactive” each time.
On to `Nc1cc(-c2ccncc2)c[nH]c1=O`, for which the Potency entry in [1], in assay [2], in assay [5], in assay [6], in [7] and in [8] was “inactive” each time.
Take `COC(=O)c1nc(Cl)c(Cl)nc1N`: the Potency in assay [1] is 0.0596 µM (active); in assay [2] it was 0.0376 µM (active).
Regarding `CCC1C(=O)OCC1Cc1cncn1C` (stereo unspecified), the Potency entry in assay [1] and in assay [2] was “inactive” in each case.
As to `O=C(CCN1CCN(CCO)CC1)N1c2ccccc2Sc2ccc(C(F)(F)F)cc21`, the Potency entry in assay [1] and in assay [2] was “inactive” each time.
In the case of `Cc1[nH]cnc1CN1CCc2c(c3ccccc3n2C)C1=O`, the Potency result in assay [1] and in assay [2] was “inactive” throughout.
`CC1(C)S[C@@H]2[C@H](NC(=O)[C@H](NC(=O)N3CCN(S(C)(=O)=O)C3=O)c3ccccc3)C(=O)N2[C@H]1C(=O)O`: the Potency entry in assay [1] and in assay [2] was “inactive” throughout.
Turning to `COC(=O)C1=C(C)NC(C)=C(C(=O)OCC(C)C)C1c1ccccc1[N+](=O)[O-]` (stereo unspecified), the Potency in assay [2] is 26.6 µM (active).
As to `CCNc1nc2c(ncn2[C@H]2C[C@H](O)[C@@H](CO)O2)c(=O)[nH]1`, the Potency entry in [1] and in assay [2] was “inactive” throughout.
As for `CC1(C)[C@@H](O)CC[C@]2(C)[C@H]3C(=O)C=C4[C@@H]5C[C@@](C)(C(=O)O)CC[C@]5(C)CC[C@@]4(C)[C@]3(C)CC[C@@H]12`, the Potency entry in assay [1], in assay [2], in [5], in assay [6] and in assay [7] was “inactive” each time. Moreover, the Potency in assay [8] was 3.93 µM (active) and 2.48 µM (active).
Regarding `CS(=O)(=O)c1ccc(-n2nc(C(F)(F)F)cc2-c2ccc(F)cc2)cc1`, the Potency result in assay [1] and in [2] was “inactive” in each case.
For `N.N.N.N.N.N.N.N.N.N.N.N.N.N.O.O.[Ru+4].[Ru+5].[Ru+5]`, the activity in [3] was -14.7%. Also, the Potency in assay [4] was 30.6 µM (active).
Take `CCOC(=O)C1=C(C)NC(C)=C(C(=O)OCC)C1c1c(F)c(F)c(F)c(F)c1F`: the Potency result in assay [6] and in assay [7] was “inactive” in each case. Further, the Potency in [8] was 44.1 µM (active).
As for `O=C1NCc2c1c1c3ccccc3[nH]c1c1[nH]c3ccccc3c21`, the activity in assay [3] was -23.6%. Further, the Potency in [4] is 17.2 µM (active).
As to `CC(=O)[C@]1(O)Cc2c(O)c3c(c(O)c2[C@@H](O[C@H]2C[C@H](N)[C@H](O)[C@H](C)O2)C1)C(=O)c1c(O)cccc1C3=O`, the Potency result in assay [5] and in assay [8] was “inactive” in each case. Besides, the Potency in [6] is 70.6 µM (active); in assay [7], 79.3 µM (active).
Turning to `COc1ccccc1CNCCCCCCNCCCCCCCCNCCCCCCNCc1ccccc1OC`, the activity in [3] stood at 5.14%. Further, the Potency in assay [4] was 0.153 µM (active).
Regarding `COC(=O)c1c(C)[nH]c(C)c1C(=O)c1ccccc1Cc1ccccc1`, the Potency result in [5] and in assay [6] was “inactive” in each case.
Take `C#CCN1C(C)=C(C(=O)OC)C(c2cccc([N+](=O)[O-])c2)C(C(=O)OCC)=C1C` (stereo unspecified): the Potency entry in [6] and in assay [7] was “inactive” in each case. Also, the Potency in assay [8] is 6.98 µM (active).
Consider `CC(C)(C)c1ccc(S(=O)(=O)/C=C/C#N)cc1`, for which the activity in [3] is 0.864%. Further, in assay [4], the activity change, negative = inhibition was -1.56%.
As to `O=C1C(SCCO)=C(SCCO)C(=O)c2ccccc21`, the Potency entry in [6], in assay [7] and in assay [8] was “inactive” throughout. Besides, the outcome in [9] is “inactive”. Moreover, in [3], the activity is -43.3%. Besides, the Potency in assay [4] is 4.85 µM (active).
As for `CC(C)(C=O)Cc1cc(C(C)(C)C)c(O)c(C(C)(C)C)c1`, in assay [3], the activity was determined as 2.63%. In addition, the activity change, negative = inhibition in assay [4] came to 1.77%.
As for `c1ccc(CCNc2nc(-c3ccccc3)cs2)cc1`, the Potency entry in assay [5], in [6], in assay [7] and in [8] was “inactive” in each case.
On to `Oc1ccc(C2CNCc3sccc32)cc1O` (stereo unspecified), for which, in [3], the activity was found to be 133%. The activity change, negative = inhibition in assay [4] worked out at 1.13%.
As for `COC1=C(OC)C(=O)c2ccccc2C1=O`, the activity in [3] is -44.1%. Besides, the Potency in assay [4] was 19.3 µM (active).
